Screening data from PubChem BioAssay.
NS1 function inh: blocks influenza NS1 protein function; AID 2326; Potency, µM (titrated, usually from 46.1 µM); 0.4% of 270,000 active; calls by dose curve; further: actives are rising curves; nearly all actives have a fitted effect of over 50% in size
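A cell-based growth assay was used: compounds that relieve NS1-induced slow growth of budding yeast raise OD600. Assay medium was yeast nitrogen base with ammonium sulphate and -URA supplement, pH 6.0, with 2% galactose.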
Cruzain Triton: blocks cruzain activity in presence of Triton detergent; P25779; purified cruzain, Z-FR-AMC fluorescence, 0.01% Triton; Potency, µM, hits mostly inhibitors; 0.43% of 200,000 active; further: nearly all actives have a fitted effect of over 40% in size
Target sequence (P25779 123-467 limits assumed): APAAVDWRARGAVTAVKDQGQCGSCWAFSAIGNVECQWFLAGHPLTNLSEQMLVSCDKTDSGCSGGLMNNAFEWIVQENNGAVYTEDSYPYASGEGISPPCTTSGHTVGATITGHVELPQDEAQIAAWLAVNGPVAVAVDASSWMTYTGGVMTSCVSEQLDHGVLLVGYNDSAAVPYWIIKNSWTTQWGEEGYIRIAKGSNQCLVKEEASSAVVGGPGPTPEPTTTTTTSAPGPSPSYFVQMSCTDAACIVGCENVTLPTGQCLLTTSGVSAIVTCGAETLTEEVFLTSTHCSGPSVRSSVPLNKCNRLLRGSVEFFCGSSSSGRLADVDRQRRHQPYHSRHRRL
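Enzyme 1.5 nM, Z-FR-AMC 2 uM, NaOAc 100 mM pH 5.5, DTT 5 mM, Triton X-100 0.01%; 15 min RT compound preincubation; kinetic ex360/em450, 60 s delta.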
Cruzain noTriton: blocks cruzain activity in detergent-free assay | P25779 | purified cruzain, Z-FR-AMC fluorescence, no detergent | Potency, µM, usual class: inhibitors | 2.3% of 200,000 active | AID 1476; further: nearly all actives have a fitted effect of over 40% in size
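Detergent-free condition (0.00005% Triton X-100) in acetate buffer pH 5.5 with DTT. 1.5 nM enzyme and compound were pre-mixed 15 min, then 2 uM Z-FR-AMC substrate added; reaction progress from fluorescence change between first and third reads (60 s).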
Large screens that a line does not name were inactive; ! = not active in a repeat. This is one part of a sample in which hits are shown more often than they occur. Unless noted, the call rests on the fitted dose curve; in most records, active means well fitted curve in the direction sought with a large enough effect; inconclusive means small, poorly fitted or top-dose-only effect, or another doubt; inactive means no such curve, though single readings can be large; an effect the other way counts as inactive or inconclusive.

CCOc1ccc(Nc2nc(N)c(C(=O)c3ccccc3Cl)s2)cc1	Cruzain noTriton inconclusive (no result: NS1 function inh)
COc1ccc(C2C(C#N)=C(N)N3C(=C2C#N)Sc2ccccc23)cc1 (stereo not drawn)	Cruzain noTriton 6.31µM
Cc1ccc(-c2nnc3ccccc3c2C(=O)Nc2ccc(F)cc2)cc1	none (no result: NS1 function inh)
Cc1cc(C)cc(O)c1	none (no result: NS1 function inh)
CCc1ccc(C(=O)NC(Cc2c[nH]c3ccccc23)C(=O)OCC(=O)c2ccc(Br)cc2)cc1 (stereo not drawn)	Cruzain noTriton 15.8µM (no result: NS1 function inh)
Cc1ccc(C)c(N2CCN(c3nc4ccccc4n4c(C)nnc34)CC2)c1	none (no result: NS1 function inh)
COc1ccccc1OCCSc1nc(-c2ccc(C(C)(C)C)cc2)nc2cc(=O)[nH]n12	none (no result: NS1 function inh)
COc1ccc(C(=O)CCC(=O)Nc2ccccc2C)cc1	none (no result: NS1 function inh)
CCS(=O)(=O)c1c(Nc2cc(C)ccc2C)sc(C(=O)c2ccccc2)c1N	none (no result: NS1 function inh)
C=C1CC[C@H](O)C/C1=C/C=C1\CCC[C@]2(C)[C@@H]([C@H](C)CCCC(C)C)CC[C@@H]12	Cruzain noTriton inconclusive (no result: NS1 function inh)
O=C(NC1=NCCS1)c1cc(-c2ccc(-c3ccccc3)cc2)nc2ccccc12	Cruzain noTriton 7.94µM
COc1cccc(/C(O)=C/c2nc3ccc(C(=O)NCCc4ccc(Cl)cc4)cc3[nH]c2=O)c1	Cruzain noTriton 25µM
CCOC(=O)N1CCC(NC(=O)c2ccc3c(c2)sc2nc(-c4cccc(OC)c4)cn23)CC1	NS1 function inh inconclusive, Cruzain noTriton inconclusive
Cc1cc(C)cc(OCCSc2nc(-c3cccs3)nc3cc(=O)[nH]n23)c1	none (no result: NS1 function inh)
O=[N+]([O-])c1ccc(Cl)c(/C=N/NC(=S)Nc2ccccc2)c1	Cruzain noTriton 25µM
COc1ccc(OC)c(NC(=O)N[C@@H](Cc2ccccc2)C(=O)O)c1	none
CCOc1ccccc1OCCCC(=O)OCC(=O)Nc1cccc(Cl)c1	none
COc1ccc2c(c1)O[C@@H](c1ccc3c(c1)OCO3)[C@H](OC(=O)NCCOc1ccccc1)C2=O	none (no result: NS1 function inh)
Cc1cccc(N)c1C	none (no result: NS1 function inh)
N#Cc1ccc(CSc2nnc(-c3ccc(Br)cc3)o2)cc1	none (no result: NS1 function inh)
Cn1c(=O)c2c(nc(N/N=C/c3ccc(OC(=O)c4ccco4)cc3)n2Cc2ccccc2Cl)n(C)c1=O	Cruzain Triton inconclusive, Cruzain noTriton 32µM
CCOc1ccccc1Nc1sc(C(=O)c2ccccc2)c(N)c1S(=O)(=O)c1ccc(C)cc1	Cruzain noTriton inconclusive (no result: NS1 function inh)
COc1ccc(S(=O)(=O)N2CCc3ccccc3C2)cc1	none (no result: Cruzain Triton, Cruzain noTriton)
CCn1c2ccccc2c2cc(N)ccc21	NS1 function inh inconclusive, Cruzain noTriton 7.94µM
Cc1cc(Oc2nc3c(C)cccn3c(=O)c2/C=C(\C#N)S(=O)(=O)c2ccc(Cl)cc2)ccc1Cl	Cruzain noTriton 12.6µM
Cc1cccc(C)c1Nc1sc(C(=O)c2ccccc2)c(N)c1S(=O)(=O)c1ccccc1	Cruzain noTriton 15.8µM (no result: NS1 function inh)
CN(c1ccccc1)S(=O)(=O)c1ccc(NC(=S)NC(=O)c2ccccc2)cc1	Cruzain noTriton inconclusive
Oc1c(C=C2N=c3ccccc3=N2)sc(=S)n1C1CCCCC1	Cruzain noTriton 12.6µM!
O=C1OC(c2ccc3c(c2)OCO3)N(C(=O)c2ccc(Cl)c(Cl)c2)c2ccccc21 (stereo not drawn)	Cruzain noTriton 32µM
CCCOc1cccc(C(=O)N2CCCCC2CCN2CCCCC2)c1 (stereo not drawn)	none (no result: NS1 function inh)
O=C(CC1Sc2ccccc2NC1=O)OCC(=O)N1CCc2ccccc21 (stereo not drawn)	Cruzain noTriton inconclusive
COc1ccc(C2C(C#N)=C(N)Nc3nc4ccccc4n32)cc1 (stereo not drawn)	Cruzain noTriton inconclusive
NC(N)=NC(N)=Nc1ccccc1 (tested in a mixture with another compound)	none
CCOc1ccc2nc(N3CCCCCC3)sc2c1	none
O=C(Cc1csc(Nc2nc(=S)[nH]c3ccccc23)n1)N1CCN(c2cccc(C(F)(F)F)c2)CC1	none (no result: Cruzain Triton, Cruzain noTriton)
CCOc1ccc(N2C(=O)CC(Sc3nc(-c4cccs4)cc(C(F)(F)F)c3C#N)C2=O)cc1 (stereo not drawn)	Cruzain noTriton 12.6µM
O=[N+]([O-])c1ccc(N2CCN(S(=O)(=O)c3ccccc3[N+](=O)[O-])CC2)cc1N1CCc2ccccc2C1	Cruzain noTriton 6.3µM
CC(C)=CCc1c2c(c3occ(-c4ccc(O)c(O)c4)c(=O)c3c1O)C=CC(C)(C)O2	Cruzain noTriton 25.1µM!
C=CCn1c(SCC(=O)N2CC(=O)Nc3ccccc32)nc2scc(-c3cccs3)c2c1=O	Cruzain noTriton 10µM
O=C1/C(=C\c2ccco2)SC(=S)N1Cc1ccccc1	none
O=C(NCc1ccc(-c2nc3ccccc3s2)cc1)c1ccco1	Cruzain noTriton 25.1µM
CCc1nnc(NC(=O)Nc2ccc(Cl)cc2)s1	none (no result: Cruzain Triton, Cruzain noTriton)
CCOc1ccc(Nc2sc(C(=O)c3ccc(F)cc3)c(N)c2S(=O)(=O)c2ccc(C)cc2)cc1	none (no result: NS1 function inh)
CCn1c2ccccc2c2cc(/C(C)=N/O)ccc21	none
COc1ccc(-c2nc(NC(=O)c3ccc(OCC(=O)Nc4ccc(F)cc4)c(OC)c3)sc2C)cc1	none
Cc1c(Cl)cccc1Nc1sc(C(=O)c2ccccc2)c(N)c1S(=O)(=O)c1ccccc1	Cruzain noTriton inconclusive (no result: NS1 function inh)
CC1CCc2c(sc(NC(=O)CSc3ncn[nH]3)c2C#N)C1 (stereo not drawn)	none (no result: Cruzain Triton, Cruzain noTriton)
O=C(NCCCCc1ccccc1)C12CN(Cc3ccccc3)CC1C(c1cccc([N+](=O)[O-])c1)=NO2 (stereo not drawn)	NS1 function inh inconclusive
COc1cccc(-c2nn(-c3ccccc3)cc2C(=O)n2nnc3ccccc32)c1	Cruzain noTriton 32µM
COc1ccc(-n2c(SCC(=O)NCc3ccc(C)cc3)nc3n[nH]c(C)c3c2=N)cc1	Cruzain noTriton inconclusive (no result: NS1 function inh)
Cn1c(O)c(C2=c3ccccc3=NC2=O)sc1=Nc1ccc(Cl)cc1	Cruzain noTriton 25.1µM
Cc1ccc(-c2cc(C(=O)Nc3ccc4c(c3)OCCO4)c3ccccc3n2)cc1	Cruzain noTriton 10µM
CC(=O)NCCNc1ncnc2ccc(-c3c(C)noc3C)cc12	none (no result: NS1 function inh)
Cc1cc2nc3c(=O)[nH]c(=O)nc-3n(CC(O)C(O)C(O)COP(=O)(O)O)c2cc1C (stereo not drawn)	none (no result: NS1 function inh)
Cc1cc(C)c2nc(NC(=O)c3ccc(S(=O)(=O)N4CCCC4)cc3)sc2c1	Cruzain noTriton inconclusive (no result: NS1 function inh)
CCC1(O)CC2CN(CCc3c([nH]c4ccccc34)[C@@](C(=O)OC)(c3cc4c(cc3OC)N(C)C3[C@]45CCN4CC=C[C@@](CC)([C@@H](OC(C)=O)[C@]3(O)C(=O)OC)[C@H]45)C2)C1 (stereo partly drawn)	none
CCNc1ncc2nc(-c3cccs3)c(=O)n(Cc3ccc(F)cc3)c2n1	none (no result: NS1 function inh)
COc1ccc(C(C(=O)NC2CCCC2)N(C(=O)c2snc(-c3ccc(F)cc3)c2N)c2ccc(OC)cc2)cc1 (stereo not drawn)	Cruzain noTriton 25.1µM
O=C(NCc1ccccc1Cl)c1cc2cccc3c2n1CCS3	Cruzain noTriton inconclusive (no result: NS1 function inh)
O=C1CC(=C2c3ccccc3-c3ccccc32)C(=O)N1CCCCN1CCN(c2ccccc2)CC1	NS1 function inh inconclusive, Cruzain noTriton 15.8µM
O=C(O)Cn1c(O)c(C2=c3ccccc3=NC2=O)sc1=O	none (no result: Cruzain Triton, Cruzain noTriton)
CCc1c(C)sc2c1CCN(C(=O)Nc1ccccc1C(F)(F)F)C2c1ccccc1 (stereo not drawn)	none (no result: NS1 function inh)
O=C1CCC=C1C(O)CCc1ccccc1 (stereo not drawn)	none (no result: NS1 function inh)
CCOC(=O)c1c(-c2ccc(Br)cc2)csc1NC(=O)c1ccc(F)cc1	none (no result: NS1 function inh)
O=C(Nc1nc2c(s1)CCCC2)c1cc(-c2ccccc2)nc2ccccc12	Cruzain noTriton 20µM
CSc1nc(NCc2ccco2)c2sc3nc(C(C)C)c4c(c3c2n1)CC(C)(C)OC4	none
COc1ccccc1C(=O)Nc1c(C(=O)N(C)c2ccccc2)sc2nc(C)cc(C)c12	none (no result: NS1 function inh)
O=C(Cn1c(=O)c2cccn2c2ccccc21)NCCc1ccccc1	Cruzain noTriton 16µM
CCc1ccc(NCc2cc3ccc(OC)cc3n(CC(=O)Nc3ccc(C(C)C)cc3)c2=O)cc1	Cruzain noTriton inconclusive (no result: NS1 function inh)
Nc1ccc(C(=O)N2CCCC2)cc1	none
O=C(CSc1nnc2c3ccccc3c3ccccc3c2n1)Nc1ccccc1	Cruzain noTriton 4µM
CN(C)c1ccc(/C=N/c2cc(-c3ccccc3)nn2-c2ccccc2)cc1	Cruzain noTriton 20µM
CCOC(=O)C1(C)C=C(Nc2ccc(OC)cc2)C(=O)N1c1ccc(OC)cc1 (stereo not drawn)	Cruzain noTriton 16µM
CC(C)NS(=O)(=O)c1ccc(OCC(=O)Nc2cccc3ccccc23)cc1	none
Cc1ccc(CNC(=O)Cc2csc(Nc3nc(=S)[nH]c4ccccc34)n2)cc1	Cruzain noTriton 10µM
